Screens as filed in PubChem.
Only some compounds are listed: those with a hit (about 7.4% of all), similar ones and a draw of the others.
FLuc counter: qHTS profiling assay for firefly luciferase inhibitor/activator using purifed enzyme and Km concentrations of substrates (counterscreen for miR-21 project) | purified FLuc, Km substrates, luminescence inhibition | Potency, µM (series often up to 57.5 µM), hits mostly inhibitors | AID 588342, 2011 | 360,000 tested, 6.9% active | Luciferin 4-monooxygenase (Photinus pyralis), P08659; further: nearly all actives have a fitted effect of over 55% in size
Target sequence (P08659 whole entry, looked up): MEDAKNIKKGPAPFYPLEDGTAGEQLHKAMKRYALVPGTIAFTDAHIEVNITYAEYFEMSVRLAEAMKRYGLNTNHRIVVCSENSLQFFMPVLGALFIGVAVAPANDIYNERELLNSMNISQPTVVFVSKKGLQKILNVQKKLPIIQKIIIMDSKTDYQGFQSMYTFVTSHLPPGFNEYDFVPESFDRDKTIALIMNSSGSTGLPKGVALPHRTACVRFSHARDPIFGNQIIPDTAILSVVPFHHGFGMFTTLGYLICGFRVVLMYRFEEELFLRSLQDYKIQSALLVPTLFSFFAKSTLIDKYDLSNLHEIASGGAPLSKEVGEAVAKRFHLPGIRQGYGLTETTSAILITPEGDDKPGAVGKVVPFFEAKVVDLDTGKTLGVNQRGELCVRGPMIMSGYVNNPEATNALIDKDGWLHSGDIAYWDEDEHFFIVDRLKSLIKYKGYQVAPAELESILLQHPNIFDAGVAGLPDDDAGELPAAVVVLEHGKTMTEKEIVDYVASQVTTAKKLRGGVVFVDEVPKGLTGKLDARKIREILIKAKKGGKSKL
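Biochemical qHTS of compounds, final roughly 60 µM downward over six points, against 10 nM purified firefly luciferase using Km concentrations of substrates (10 uM D-luciferin, 10 uM ATP) in Tris acetate pH 7.5 buffer; luminescence output.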
ELG1 genotoxic: qHTS screen for small molecules that induce genotoxicity in human embryonic kidney (HEK293T) cells expressing luciferase-tagged ELG1. HEK293T ELG1-luciferase reporter, luminescence, 16 h. Potency, µM (series often up to 46 µM), usual class: activators. 330,000 tested, 1.3% active. AID 504466, 2011; further: nearly all actives have a fitted effect of over 60% in size
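Luminescence read-out: rising ELG1-luciferase signal, reflecting elevated ELG1 protein under genetic stress, flags genotoxic compounds. Cells were treated for 16 hr at 37 °C before ONE-Glo detection.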
SMN2 splice enh: qHTS Assay for Enhancers of SMN2 Splice Variant Expression; 210,000 tested, 2.8% active; AID 1458, 2008; Potency, µM (titrated, usually from 46.1 µM), most hits filed as activators; HEK293 SMN2-luciferase splicing reporter, luminescence, 30-36 h; further: nearly all actives have a fitted effect of over 55% in size
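HEK293 cells carry an SMN2 minigene-luciferase reporter in which exon 7 inclusion puts luciferase in frame. Cells were seeded at 2000 cells/well, attached for 10-12 hours, then exposed to compounds for 30-36 hours at 37C before ONE-Glo luminescence.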
NPC1 prom act: qHTS Assay for NPC1 Promoter Activators; 320,000 tested, 2.4% active; Huh7 NPC1 promoter luciferase reporter, 24 h; Potency, µM (titrated, usually from 9.22 µM), usual class: activators; AID 485313, 2010; further: nearly all actives have a fitted effect of over 60% in size
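Luminescence from an NPC1 promoter-driven luciferase reporter in stably transfected Huh7 cells was measured after 24 h compound treatment at 37 °C, followed by 10 min ambient incubation with luciferase detection reagent.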
Rab9 prom act: qHTS Assay for Rab9 Promoter Activators | Huh7 Rab9 promoter-luciferase reporter, luminescence, 24 h | 320,000 tested, 2.8% active | Potency, µM (doses to about 9.22 µM), most hits filed as activators; further: nearly all actives have a fitted effect of over 60% in size
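Huh7 reporter line, Rab9 promoter upstream of luciferase. Compound exposure 24 h at 37 °C in reduced-serum medium with 10% FBS. Read-out: luminescence.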
A number is an active result; n = inactive; u = inconclusive; x = no result shown; [ ] = remark or other dose. The call rests on the fitted dose curve; in most records, active means well fitted curve in the direction sought with a large enough effect; inconclusive means small, poorly fitted or top-dose-only effect, or another doubt; inactive means no such curve, though single readings can be large; an effect the other way counts as inactive or inconclusive.

SMILES	FLuc counter	ELG1 genotoxic	SMN2 splice enh	NPC1 prom act	Rab9 prom act
CCC(=O)NC(=S)Nc1ccc(-c2nc3ccc(C)cc3s2)cc1	17µM	u	x	0.79µM	0.45µM
COCCNC(=O)COc1ccc(C)cc1C	n	n	n	n	n
Fc1ccc(-c2nc3ccncc3[nH]2)cc1	u	n	n	n	n
Cc1nn(-c2ccccc2)c(C)c1C(=O)OCC(=O)Nc1ccccc1F	4.78µM	u	x	3.98µM	2.24µM
O=C(NCc1nc(-c2ccccc2)no1)c1cccs1	n	n	n	n	n
Cc1cc(C(=O)CN2C(=O)C3CC=CCC3C2=O)c(C)n1-c1ccccc1 (stereo not drawn)	0.675µM	u	n	0.562µM	0.708µM
Cc1cccc(-n2c(C)cc(/C=C3\NC(=O)NC3=O)c2C)c1	6.7µM	u	x	n	n
CC(C)c1ccc(C(N)=S)cc1	n	n	n	n	n
OCc1cc(Br)ccc1OCc1nc2ccccc2s1	5.4µM	u	x	3.2µM	2.8µM
CC(=O)N1CCC(C(=O)N2CCN(S(=O)(=O)c3cccs3)CC2)CC1	n	n	x	n	n
CCCc1cc(=O)[nH]c(SCC(=O)Nc2sc3c(c2C#N)CCC(C)C3)n1 (stereo not drawn)	27µM	n	n	n	n
CCOc1ccc(N=C(C)c2ccccc2O)cc1	21.3µM	n	n	n	n
Cc1cc(C)c2sc(NC(=O)c3ccc(N4C(=O)CCC4=O)cc3)nc2c1	2.39µM	n	x	n	n
Nc1nc2c(s1)CCc1c-2cnn1-c1ccccc1	6.7µM	n	11µM	0.79µM	u
COc1ccc(OC)c(NC(=O)c2cccnc2Sc2ccccc2)c1	n	n	n	n	n
CC1CCc2c(nc3sc4c(c3c2N)CCCC4)C1 (stereo not drawn)	4.78µM	n	u	u	u
C#CCN1C(=O)S/C(=C\c2ccc(-c3ccc(C(=O)O)cc3C)o2)C1=O	7.57µM	u	x	1.12µM	2.51µM
Cc1cc(NC(=O)COC(=O)C(C)Oc2ccc(Cl)cc2Cl)no1 (stereo not drawn)	n	n	x	n	n
NNC(=O)CNS(=O)(=O)c1ccc([N+](=O)[O-])cc1	n	n	n	n	n
c1ccc(CNc2ncnc3c2oc2ccccc23)nc1	19µM	n	n	n	n
C=CCN1C(=O)c2ccc(C(=O)N(CCOC)c3c(N)n(CCCC)c(=O)[nH]c3=O)cc2C1=O	n	n	x	n	n
C/C(=N/NS(=O)(=O)c1ccccc1)c1ccc(Cl)cc1	n	n	n	n	n
CCOC(=O)Cc1c(C)nc2cc(-c3ccc(C)cc3)[nH]n2c1=O	u	u	u	n	n
COc1ccc(-c2cn3nc(N4CCCC(C(=O)NCc5ccccc5OC)C4)sc3n2)cc1 (stereo not drawn)	17µM	x	x	x	x
COc1ccc(-c2csc(Nc3ncccn3)n2)cc1C	n	u	x	0.708µM	0.178µM
SMILES	FLuc counter	ELG1 genotoxic	SMN2 splice enh	NPC1 prom act	Rab9 prom act
O=C(O)c1ccccc1CSc1nc2ccccc2[nH]1	11µM	u	x	u	u
CCCc1nnc(NC(=O)CCC(=O)N2CCN(c3ccccc3)CC2)s1	n	n	x	n	n
O=C(Nc1ccccc1F)c1cccc(C(=O)Nc2ccccc2F)c1	u	n	x	n	u
Cc1c(Cl)c([N+](=O)[O-])nn1Cc1ccc(C(=O)N/N=C\c2cccc(Br)c2)o1	7.6µM	n	n	n	n
O=C(Nc1ccccn1)c1ccc(-c2ccccc2)cc1	0.213µM	u	x	0.1µM	0.0891µM
Cc1ccc(/C=C2\SC(=S)N(CC3CCCO3)C2=O)o1 (stereo not drawn)	21µM	n	x	n	u
O=C(O)CCCCCCC1C(=O)NC(=O)N1CCC(O)C1CCCCC1 (stereo not drawn)	n	n	n	n	n
CNC(=O)c1cc2cccc(OC)c2oc1=O	n	n	n	n	n
Cc1ccc(C(=O)NNC(=O)COc2ccc(Cl)cc2C)o1	11µM	n	x	n	n
Cc1ccc(-n2c(C)cc(/C=N/Nc3ccc([N+](=O)[O-])cn3)c2C)cc1	n	n	n	n	n
C/C(=N/NC(=O)c1ccc(C)s1)c1cccc(NC(=O)COc2ccc(Cl)cc2Cl)c1	2.1µM	n	n	0.56µM	0.5µM
O=C(Nc1ccc2nc(SCCOc3ccccc3Cl)sc2c1)c1cccs1	n	x	x	x	x
Cc1ccc(NC(=O)c2ccccc2-c2ccccc2C(=O)O)cc1	n	n	n	n	n
CC(=O)OCC(=O)[C@@]12OC(C)(C)O[C@@H]1C[C@H]1[C@H]3C[C@H](F)C4=CC(=O)C=C[C@@]4(C)[C@]3(F)[C@H](O)C[C@@]12C	x	x	n	x	x
Cc1ccc(C(C)c2c(C)c([N+](=O)[O-])cc(C)c2[N+](=O)[O-])cn1 (stereo not drawn)	n	n	x	n	n
COc1ccc(/C=C2/SC(=S)N(CC(=O)O)C2=O)cc1OCc1ccc(Cl)cc1	19µM	n	x	n	n
COc1ccccc1/C=C1\Oc2cc(OC(=O)N3CCOCC3)ccc2C1=O	11µM	n	x	n	n
CCCCOc1ccc(C(=O)Nc2ccc(OCC(=O)N3CCOCC3)cc2)cc1	1.1µM	n	x	u	n
Cc1cccc(Cn2cnc3c(sc4nc(C)cc(C)c43)c2=O)c1	n	n	x	n	n
S=C(N/N=C/c1ccc2ncccc2c1)Nc1cccnc1	6.7µM	n	n	n	n
O=C(Nc1ccccc1)c1cc([N+](=O)[O-])ccc1NCc1cccnc1	n	n	x	n	n
CCOc1cc(/C=C2\SC(=S)N(NC(=O)c3cccnc3)C2=O)ccc1O	27µM	n	n	n	n
Cc1ccc(NNc2c(C)nc3ccccc3nc2=O)cc1	n	n	n	n	n
CN=C1S/C(=C\c2cc(C)n(-c3ccccc3F)c2C)C(=O)N1C	0.338µM	u	n	u	1.58µM
CC(C)c1ccc(/C=C/C(=O)n2nnc3ccccc32)cc1	1.69µM	x	n	x	x
SMILES	FLuc counter	ELG1 genotoxic	SMN2 splice enh	NPC1 prom act	Rab9 prom act
COc1ccc(NC(=O)c2ccc(-c3ccccc3Cl)o2)cc1	9.53µM	u	17.8µM	u	u
CC(C)Oc1cccc(C(=O)N/N=C/c2ccoc2)c1	11µM	u	x	n	n
Fc1ccccc1Cc1cn2cc(-c3ccc(Cl)cc3)nc2s1	0.3µM	x	u	x	x
CC(=O)c1c(N2CCOCC2)nc2ccc(Br)cc2c1-c1ccccc1	n	n	x	n	n
Cc1cc(C)cc(-n2ccnc2SCC(=O)Nc2nccs2)c1	n	n	n	n	n
Cc1ccc(Cl)cc1NC(=O)C(=O)NCC(c1cccnc1)N1CCc2ccccc21 (stereo not drawn)	n	x	x	x	x
CCc1ccc(-c2cn(-c3nc(C)cc(C)n3)c(=N)o2)cc1	5.4µM	n	n	n	n
CCCc1nc2nc(C)c(NS(=O)(=O)c3ccc(CC(C)C)cc3)c(=O)n2[nH]1	n	n	n	n	n
N#C/C(=C\c1ccc2c(c1)OCCO2)C(=O)Nc1ccc(C(=O)O)cc1	0.338µM	u	x	n	n[1.84 µM]
